Results reported in PubChem BioAssay AID2688 (National Center for Advancing Translational Sciences (NCATS), 2010).
The list shows a part of the results. Results filed as inconclusive are left out. Active and inactive are the calls of the source.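 How the source made its calls: active means compounds whose IC50 for blocking JMJD2E demethylation is below 100 µM; inconclusive means dose dependent effect but IC50 above 100 µM; inactive means the rest.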

What follows are compounds tested against Lysine-specific demethylase 4E (Homo sapiens) (UniProt B2RXH2) (assay: MALDI-TOF-MS Assay for Inhibitors of Human Jumonji Domain Containing 2E (JMJD2E)). Conditions: recombinant JMJD2E demethylation.
Description: The fine interplay among methylation states of several lysine residues on the tails of histone proteins is a major determinant of the transcriptional state of the associated DNA coding regions and is commonly referred to as the histone code. Histone lysine demethylases catalyze the removal of methyl groups from methylated lysine sidechains on histones H3 and H4, thus antagonizing the reactions catalyzed by histone lysine methyltransferases. […] In search for novel inhibitors of JMJD2E demethylase, a member of the largest set of histone demethylases belonging to the Fe(II) and 2-oxoglutarate oxygenase (2OG) superfamily, we performed a quantitative high-throughput screen (Inglese 2006). See AID 2147 for details on the primary screen. […]
For the MS assays, JMJD2E (2 uM), FAS (10 uM) and SA (100 uM) in HEPES buffer, 50 mM, pH 7.5, were incubated with inhibitor (stock solutions in DMSO, final in-assay concentration varied, but final DMSO concentration was 5% of assay mix) for 15 min at room temperature. […] The relative intensities of different methylation states observed in the mass spectra were then used to calculate percentage demethylation, and IC50s were calculated from the variation in percentage demethylation at different inhibitor concentrations.

Lysine-specific demethylase 4E (Homo sapiens), sequence (B2RXH2 1-337 limits assumed): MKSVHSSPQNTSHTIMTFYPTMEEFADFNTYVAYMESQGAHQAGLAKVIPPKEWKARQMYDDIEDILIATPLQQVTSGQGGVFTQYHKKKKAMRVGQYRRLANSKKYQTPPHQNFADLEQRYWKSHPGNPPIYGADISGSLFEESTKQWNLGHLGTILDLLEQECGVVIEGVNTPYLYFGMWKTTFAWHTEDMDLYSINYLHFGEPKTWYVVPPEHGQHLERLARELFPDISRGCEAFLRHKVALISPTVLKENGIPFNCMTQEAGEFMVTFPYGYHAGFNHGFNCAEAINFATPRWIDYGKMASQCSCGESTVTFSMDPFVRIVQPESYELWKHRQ

| Structure (SMILES) | Potency |
| --- | --- |
| Nc1ccc(Nc2cc(O)c3ncccc3c2)cc1 | 20.2 µM (active) |
| Oc1ccc(/C=C/c2c(F)cccc2F)c2cccnc12 | 89.6 µM (active) |
